# Source: PubChem BioAssay (National Center for Advancing Translational Sciences (NCATS))
# Pol kappa inh-1 = qHTS for Inhibitors of Polymerase Kappa; AID 588579, 2011; DNA polymerase kappa (Homo sapiens), Q9UBT6; purified Pol kappa, fluorescent DNA synthesis assay, 10 min; 400,000 tested, 0.53% active; Potency, µM (top dose mostly 107 µM), usual class: inhibitors
# Target sequence (Q9UBT6 whole entry, looked up): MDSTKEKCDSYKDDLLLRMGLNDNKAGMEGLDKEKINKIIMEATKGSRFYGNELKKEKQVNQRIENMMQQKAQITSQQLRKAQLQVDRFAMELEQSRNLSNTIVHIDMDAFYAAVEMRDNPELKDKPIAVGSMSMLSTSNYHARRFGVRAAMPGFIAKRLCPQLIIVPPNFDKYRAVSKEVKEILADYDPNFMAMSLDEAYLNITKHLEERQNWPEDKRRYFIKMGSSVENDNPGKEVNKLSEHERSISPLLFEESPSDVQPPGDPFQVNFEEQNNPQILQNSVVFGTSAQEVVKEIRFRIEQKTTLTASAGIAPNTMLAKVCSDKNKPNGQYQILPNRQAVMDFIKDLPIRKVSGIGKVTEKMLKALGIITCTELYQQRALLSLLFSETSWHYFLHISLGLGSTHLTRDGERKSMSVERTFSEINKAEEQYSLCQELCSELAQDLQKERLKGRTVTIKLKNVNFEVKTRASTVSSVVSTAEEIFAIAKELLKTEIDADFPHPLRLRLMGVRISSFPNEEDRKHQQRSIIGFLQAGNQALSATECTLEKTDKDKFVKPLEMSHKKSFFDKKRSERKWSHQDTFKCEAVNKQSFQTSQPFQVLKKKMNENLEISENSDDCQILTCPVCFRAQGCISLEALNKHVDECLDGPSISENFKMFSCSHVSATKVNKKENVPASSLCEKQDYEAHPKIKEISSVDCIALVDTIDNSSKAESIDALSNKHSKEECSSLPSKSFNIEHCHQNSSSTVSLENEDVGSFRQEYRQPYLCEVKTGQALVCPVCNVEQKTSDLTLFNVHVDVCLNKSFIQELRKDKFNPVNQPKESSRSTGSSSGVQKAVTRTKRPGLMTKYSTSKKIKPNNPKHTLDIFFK
#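 50 nM final substrate added after 15 min RT preincubation of 10 nM Pol kappa with compound; fluorescence read at 0 and 10 min.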
# POLB inh = qHTS Assay for Inhibitors of DNA Polymerase Beta; Potency, µM (series often up to 114 µM), hits mostly inhibitors; 340,000 tested, 1.3% active; Pol beta primer extension/strand displacement, fluorescence kinetic; P06746; AID 485314, 2010
#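 10 nM enzyme + cpd, 15 min RT; start with substrate 50 nM final; read 0 min and after 10 min RT. Corrected, normalized data; 4-parameter Hill curve fit.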
# Pol eta inh-1 = qHTS for Inhibitors of Polymerase Eta; 390,000 tested, 1.2% active; Potency, µM (titrated, usually from 114 µM), hits mostly inhibitors; DNA polymerase eta (Homo sapiens), Q9Y253; AID 588591, 2011; recombinant Pol eta, fluorescent DNA replication assay
#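 Pol eta at 10 nM preincubated with compounds 15 min at room temperature; reaction started with fluorescent substrate (50 nM final) and read kinetically at 0 and 10 min.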
# Pol iota inh = qHTS for Inhibitors of Polymerase Iota | Pol iota fluorescent replication assay, 10 min | 390,000 tested, 1% active | Potency, µM (top dose mostly 115 µM), hits mostly inhibitors
#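 Fluorescent replication assay read twice, at 0 min and 10 min after adding 50 nM (final) substrate. Enzyme (10 nM) and compounds were first incubated 15 min at room temperature; enzyme-free buffer wells were negative controls.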
# FEN1 inh = qHTS Assay for the Inhibitors of Human Flap endonuclease 1 (FEN1); Potency, µM (doses to about 114 µM), usual class: inhibitors; Recombinant FEN1 flap cleavage, fluorescence, 15 min; P39748; 390,000 tested, 0.35% active; note: nearly all actives have a fitted effect of over 65% in size
#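 Steps: FEN1 (10 nM) dispensed; compound added by pin tool; 15 min at room temperature; substrate added to 50 nM final; reads at 0 min and 15 min; data normalized and fitted (four-parameter Hill).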
# PGK inhibitor = qHTS Assay to Find Inhibitors of Phosphoglycerate Kinase; Potency, µM (titrated, usually from 57.5 µM), hits mostly inhibitors; Phosphoglycerate kinase, glycosomal (Trypanosoma brucei brucei), P07378; 380,000 tested, 0.043% active; AID 602233, 2012; PGK/GAPDH coupled, Kinase-Glo luminescence, 60 min; note: nearly all actives have a fitted effect of over 60% in size
#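 Luminescent ATP detection (Kinase-Glo Plus) follows a 60-minute room-temperature incubation, with wells lacking PGK as controls. Buffer: 100 mM TEA (pH 7.6), 5 mM MgCl2, 0.01% Tween-20. Coupling enzyme GAPDH (100 nM final) supplies unstable 1,3-BPG in-well.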
# PGK validate = qHTS for inhibitors of Phosphogylcerate Kinase: Hit Validation Screen | 500 tested, 79% active | shares compounds with Pol kappa inh-1 | Potency, µM (doses to about 57.5 µM), usual class: inhibitors | AID 686980, 2013 | TbPGK coupled GAPDH assay, Kinase-Glo luminescence; note: nearly all actives have a fitted effect of over 65% in size
# Pol iota confirm = qHTS for Inhibitors of Polymerase Iota: Confirmatory Assay for Cherry-picked Compounds; 1,500 tested, 77% active; shares compounds with Pol kappa inh-1; Pol iota primer extension, TAMRA/BHQ fluorescence; AID 720496, 2013; Potency, µM, hits mostly inhibitors
# GALK confirm = Confirmation Assay for Inhibitors of Human Galactokinase (GALK); shares compounds with Pol eta inh-1; purified GALK, Kinase-Glo ATP depletion luminescence; Potency, µM (doses to about 115 µM), most hits filed as inhibitors; 150 tested, 70% active; AID 2015, 2009
# GALK redox cs = Confirmatory Assay for Inhibitors of Human Galactokinase (GALK): Phenol-HRP redox assay counterscreen; shares compounds with Pol eta inh-1; Phenol red-HRP H2O2 redox cycling, absorbance 600 nm; Potency, µM (doses to about 115 µM), most hits filed as inhibitors; 150 tested, 40% active; AID 2035, 2009
# HEK293 tox = Secondary Assay for Inhibitors of Human Galactokinase (GALK): HEK-293 Cell Viability Assay | shares compounds with Pol eta inh-1 | HEK-293 viability, ATP luminescence (CellTiter-Glo), 24/48 h | Potency, µM (top dose mostly 46.1 µM), most hits filed as inhibitors | 170 tested, 10% active
# Pol kappa inh-2 = qHTS for Inhibitors of Polymerase Kappa: Confirmatory Assay for Cherry-picked Compounds; Potency, µM, actives largely listed as inhibitors; 920 tested, 76% active; purified Pol-kappa, fluorescent strand-displacement substrate; shares compounds with Pol eta inh-1
# Pol eta inh-2 = qHTS for Inhibitors of Polymerase Eta: Confirmatory Assay for Cherry-picked Compounds; 2,600 tested, 64% active; shares compounds with Pol eta inh-1; Pol eta primer extension, TAMRA/BHQ fluorescence, 10 min; Potency, µM, most hits filed as inhibitors
# A number is an active result; - = inactive; ? = inconclusive; . = no result given; ! = not confirmed by another sample; [ ] = another dose, or the depositor's remark. In the library only some 2.4% were active in any assay of this set; here they are far more common. Calls come from the whole dose curve; as a rule, active = well fitted curve in the direction sought with a large enough effect; inconclusive = small, poorly fitted or top-dose-only effect, or another doubt; inactive = no such curve, though single readings can be large; an effect the other way counts as inactive or inconclusive.
SMILES,Pol kappa inh-1,POLB inh,Pol eta inh-1,Pol iota inh,FEN1 inh,PGK inhibitor,Pol iota confirm,Pol eta inh-2,others
CN(Cc1ccccc1)C(=O)Cn1c(=O)c2cccn2c2ccc(F)cc21,-,-,-,-,-,-,.,.,
COC(=O)c1ccccc1NC(=O)Cn1c(=O)cc(-c2ccccc2)c2c(C)nn(C)c21,-,-,-,-,-,-,.,.,
CCCCC/C=C\C/C=C\C/C=C\CCCCC(=O)O,50µM!,.,20µM,40µM,-,-,67,30,Pol kappa inh-2=21
O=C1NC(=S)S/C1=C\C=C\c1ccc([N+](=O)[O-])o1,10µM,?,2.2µM,2.2µM,32µM,28µM,2.7,4.8,PGK validate=2.6µM;Pol kappa inh-2=4.7
O=C(O)c1ccc(Nc2nc(-c3cc4ccccc4oc3=O)cs2)cc1O,56µM,100µM,25µM,22µM,?,?,?,67,Pol kappa inh-2=75
Cc1cnc(CNc2ncnc3ccc(-c4ccccc4C(F)(F)F)cc23)cn1,-,.,.,.,.,.,.,.,
COC(=O)c1c(NC(=O)CS(=O)(=O)c2ccc(C)cc2)sc2c1CCCCC2,-,-,-,-,-,-,.,.,
O=C(O)c1ccc(N2C(=O)/C(=C/c3ccc(-c4ccc([N+](=O)[O-])cc4)o3)C=C2c2ccccc2)cc1,?,10µM,3.55µM,?,?,?,8.44,7.57,
CC(=O)Nc1cc(C(=O)CSc2nnc(C3CC3)n2C2CC2)ccc1O,35µM,.,11µM,8.9µM,-,-,?,76,
COc1ccc(NS(=O)(=O)c2cc3[nH]c(=O)c(=O)[nH]c3cc2C)cc1OC,-,-,-,-,-,-,.,.,
CN(C)c1cc(Cl)c2nonc2c1N,-,-,79µM,10µM,?,-,75,76,GALK confirm=21µM;GALK redox cs=12µM;HEK293 tox=-
N#CC1=C(N)N2C(=C(C#N)C1c1cccc(Br)c1)Nc1ccccc12 (stereo unspecified),-,-,-,-,-,-,.,.,
O=C(O)c1ccc(COc2ccccc2/C=C2/NC(=O)N(c3cccc(Cl)c3)C2=O)cc1,40µM,25µM,10µM,28µM,56µM,-,34,34,Pol kappa inh-2=19
CC(C)(Sc1ccc(CCN(CCCCC2CCCCC2)C(=O)NC2CCCCC2)cc1)C(=O)O,?,?,89µM,-,?,-,42,19,Pol kappa inh-2=19
Cc1cc(CC(=O)O)c2oc(-c3ccoc3)cc(=O)c2c1,40µM,.,8.9µM,?,?,-,34,7.6,
O=C(NCC(c1cccnc1)N1CCN(Cc2ccccc2)CC1)C(=O)Nc1ccc(Cl)cc1 (stereo unspecified),-,-,-,-,-,-,.,.,
O=C(N/N=C/c1cccn1-c1cccc(C(=O)O)c1)Nc1ccccc1,79µM,28µM,7.9µM,?,-,?,75,60,
C/C(N)=C(/C#N)C(=O)CSc1nnc(NC(C)C)s1,?,-,28µM,?,35µM,-[11.5 µM],67,67,
Cc1ccc(NC(=O)Cn2c(O)c(N=NC(=O)c3cc4ccccc4cc3O)c3ccccc32)cc1,-,?,?,?,-,-,.,.,
O=C1C=CC2=C3c4cc(O)c(O)cc4CC3(O)COC2=C1O (stereo unspecified),1.1µM,.,0.79µM,1.3µM,3.5µM,2.8µM,.,.,PGK validate=0.58µM;GALK confirm=21µM;GALK redox cs=-;HEK293 tox=-
C/C(=N\NC(=O)c1cc(-c2cccc([N+](=O)[O-])c2)n[nH]1)c1ccccc1O,-,11µM,8.9µM,-,?,-,47,.,Pol kappa inh-2=84
Cn1nnc2c(NCCc3ccccc3)ncnc21,-,-,-,-,-,-,.,.,
O=CNc1ccc(/C=C/c2ccnc3ccccc23)cc1,-,.,.,-,-,.,.,.,
Cc1ccc2c(c1)c1ccc3c(c1n2C)C(=O)C=CC3=O,-,-,-,?,-,-,.,.,
COc1ccc(OC)c([N+](=O)[O-])c1C(N)=O,?,6.3µM,50µM,18µM,?,?,21,30,
SMILES,Pol kappa inh-1,POLB inh,Pol eta inh-1,Pol iota inh,FEN1 inh,PGK inhibitor,Pol iota confirm,Pol eta inh-2,others
COc1cc(O)c2c(c1)OC(C)(C)CC2=O,-,-,-,-,-,-,.,.,
CCc1nnc(NC(=O)CSc2sc3c(O)cc(=O)[nH]c3c2C#N)s1,8.9µM,0.56µM,3.5µM,1.8µM,4.5µM,?,42,30,Pol kappa inh-2=17
Cn1c2ccccc2c2cc(/C=N/NC(=O)c3cc(O)ccc3O)ccc21,50µM,10µM,10µM,10µM,56µM,-,?,54,
COc1ccc(N/N=C(/C#N)S(=O)(=O)c2nsc(C)c2C#N)cc1,-,-,-,-,-,-,.,.,GALK confirm=?;GALK redox cs=-;HEK293 tox=-
Nc1nc(-c2ccco2)c(-c2ccco2)s1,-,?,?,?,-,-,.,.,
O=C(Nc1ccc(S(=O)(=O)Nc2nccs2)cc1)c1nn(-c2ccccc2)ccc1=O,-,?,6.3µM,-,-,?,21,24,Pol kappa inh-2=12
